Rows were chosen to be rich in hits. Some 1.1% of all compounds tested hit in one or more screens of this group.
AmpC inh detg – qHTS Inhibitors of AmpC Beta-Lactamase (assay with detergent); P00811; AmpC hydrolysis of nitrocefin, absorbance 480 nm, 0.01% Triton; Potency, µM (top dose mostly 114 µM), without a hit: at the highest dose activity change, negative = inhibition, hits mostly inhibitors; hit rate 0.041% among 370,000;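 also: 0% = no-compound wells and -100% = no-enzyme wells; nearly all actives have a fitted effect of over 25% in size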
Target sequence (P00811 whole entry, looked up): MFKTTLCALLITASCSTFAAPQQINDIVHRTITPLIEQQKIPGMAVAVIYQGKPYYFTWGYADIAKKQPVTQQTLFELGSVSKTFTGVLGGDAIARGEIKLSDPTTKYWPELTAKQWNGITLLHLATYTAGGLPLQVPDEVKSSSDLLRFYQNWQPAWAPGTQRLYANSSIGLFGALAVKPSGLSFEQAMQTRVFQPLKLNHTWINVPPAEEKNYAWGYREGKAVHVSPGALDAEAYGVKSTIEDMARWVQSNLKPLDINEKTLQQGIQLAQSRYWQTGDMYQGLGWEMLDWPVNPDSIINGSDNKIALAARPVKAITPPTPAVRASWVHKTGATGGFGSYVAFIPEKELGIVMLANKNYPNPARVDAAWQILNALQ
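AmpC (5.3 nM in the dispensed reagent) in 20 mM phosphate pH 7.0 with 0.01% (detergent screen) or 0.0001% Triton X-100 was preincubated with compounds for 15 min at room temperature. Nitrocefin was then added from an 800 uM solution, and hydrolysis was followed at 480 nm.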
Vaccinia mCherry – qHTS for Stage-Specific Inhibitors of Vaccinia Orthopoxvirus: mCherry Reporter Primary qHTS; hit rate 0.63% among 310,000; Potency, µM (highest dose often 36.5 µM), inactives show at the top dose activity change, negative = inhibition, actives largely listed as inhibitors; Vaccinia virus mCherry reporter infection, fluorescence; calls by dose curve; tested in A549 cells; also: nearly all actives have a fitted effect of over 35% in size
Vaccinia Venus – qHTS for Stage-Specific Inhibitors of Vaccinia Orthopoxvirus: Venus Reporter Primary qHTS; Potency, µM (titrated, usually from 36.5 µM), for inactives: at the highest dose activity change, negative = inhibition, hits mostly inhibitors; hit rate 0.46% among 330,000; AID 720580, 2013; Vaccinia virus Venus reporter expression, fluorescence; calls by dose curve; tested in A549 cells; also: nearly all actives have a fitted effect of over 30% in size
AmpC inh no detg – qHTS Inhibitors of AmpC Beta-Lactamase (assay without detergent); P00811; AmpC nitrocefin hydrolysis, absorbance 480 nm, 0.0001% Triton; Potency, µM (titrated, usually from 57.1 µM), for the others: at the top dose activity change, negative = inhibition, actives largely listed as inhibitors; hit rate 0.52% among 330,000; AID 485341, 2010;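 also: plate controls were no compound for no effect and no enzyme for full effect; nearly all actives have a fitted effect of over 20% in size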
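20 mM phosphate pH 7.0 + 0.01% (detergent screen) or 0.0001% Triton X-100; 5.3 nM AmpC reagent; cpd preinc 15 min RT; nitrocefin (800 uM stock) to start; A480 q20 s × 4 min; Activity was normalised to no-enzyme and no-compound control wells.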
* marks the source's active call; other numbers are inactive results. Unless noted, calls follow the shape of the dose curve; as a rule, active = well fitted curve in the direction sought with a large enough effect; inconclusive = small, poorly fitted or top-dose-only effect, or another doubt; inactive = no such curve, though single readings can be large; an effect the other way counts as inactive or inconclusive. Unless noted, % is scaled to controls: 0 for no effect and ±100 for the full control effect; potency is read from the fitted curve at half-maximal effect.

Screening CN(C)S(=O)(=O)N1CCN(S(=O)(=O)c2ccc(F)cc2)CC1 returned AmpC inh detg 3%, Vaccinia mCherry inactive, Vaccinia Venus -7% and AmpC inh no detg -16%.
`CC(=O)Oc1ccc(-c2nc(-c3ccccc3)no2)cc1` gave Vaccinia mCherry 27% and Vaccinia Venus -7%.
For Cc1ccc(NS(=O)(=O)c2ccc(Cl)c(C(=O)Nc3ccccc3-c3nc4ccccc4[nH]3)c2)cc1C the results were AmpC inh detg -6%, Vaccinia mCherry inconclusive, Vaccinia Venus 10µM* and AmpC inh no detg -31%.
`O=C(N/N=C/c1ccccn1)c1cc(-c2ccc(Cl)s2)[nH]n1` gave AmpC inh detg -9%, Vaccinia mCherry 13µM*, Vaccinia Venus -22% and AmpC inh no detg -38%.
For C=CCN(CC=C)S(=O)(=O)c1ccc(NC(=S)NC(=O)c2ccco2)cc1 the results were AmpC inh detg -13%, Vaccinia Venus inconclusive and AmpC inh no detg 35µM*.
Screening COc1ccc(Cn2c(-c3ccc(OC)cc3)n[nH]c2=S)cc1 returned AmpC inh detg 6%, Vaccinia mCherry -1%, Vaccinia Venus -4% and AmpC inh no detg -22%.
For O=C(CSc1nc2ccccc2s1)c1ccc(O)cc1O the results were AmpC inh detg -3% and AmpC inh no detg 7.1µM*.
Cc1cccnc1C(NC(=O)C1CCN(Cc2ccc(Cl)cc2)CC1)c1ccccc1 (stereo unspecified) was read as Vaccinia mCherry inactive and Vaccinia Venus -14%.
For Cc1cc(C)cc(NC(=O)CSc2nc3c(c(=O)n2C)SC(C)C3)c1 (stereo unspecified) the results were AmpC inh detg inconclusive, Vaccinia mCherry -7%, Vaccinia Venus -20% and AmpC inh no detg -28%.
Screening CCC(C)N(CC(=O)Nc1cccc(C)c1C)C(=O)CCl (stereo unspecified) returned AmpC inh detg -13%, Vaccinia mCherry 4.5µM*, Vaccinia Venus inconclusive and AmpC inh no detg -7%.
COc1cc(/C=N/NC(=O)c2cc(-c3ccccc3)nc3ccccc23)ccc1O was read as AmpC inh detg 8%, Vaccinia mCherry -24%, Vaccinia Venus -6% and AmpC inh no detg 0%.
`Nc1ncnc2c1ncn2C1C=C(CO)C(O)C1O` (stereo unspecified) gave Vaccinia mCherry 1.1µM* and Vaccinia Venus inconclusive.
For CSc1nnc(CNC(=O)/C=C/c2ccccc2Cl)n1-c1ccc(F)cc1 the results were Vaccinia mCherry inactive and Vaccinia Venus 0%.
Screening Cc1ccc2nc(/C(C#N)=C/c3ccc(-c4ccc(F)cc4F)o3)[nH]c2c1 returned AmpC inh detg -5%, Vaccinia mCherry inconclusive and Vaccinia Venus 16%.
For Cc1ccc(SCc2[nH]nc3c2C2(CCSCC2)C(C#N)=C(N)O3)cc1 the results were AmpC inh detg -4%, Vaccinia mCherry -8%, Vaccinia Venus -6% and AmpC inh no detg 28µM*.
CCOC(=O)c1ccc(N(C(=O)c2ccccc2)c2ccccc2)cc1 was read as Vaccinia mCherry inactive and Vaccinia Venus -21%.
Screening CN1CCCc2cc(/C=C/c3ccnc4ccccc34)ccc21 returned Vaccinia mCherry -10% and Vaccinia Venus 33%.
For CCNS(=O)(=O)c1ccc(NC(=O)Nc2cc(C)ccc2OC)cc1 the results were AmpC inh detg 2%, Vaccinia mCherry inactive, Vaccinia Venus -15% and AmpC inh no detg 11µM*.
`Cc1ccc(NS(=O)(=O)c2cc(C(=O)Nc3cccnc3)ccc2C)cc1` gave AmpC inh detg 6%, Vaccinia mCherry -4%, Vaccinia Venus -12% and AmpC inh no detg 28µM*.
COc1ccccc1-c1ccnc(-n2ncc(C(=O)NCc3cccnc3)c2C)n1 was read as Vaccinia mCherry -8% and Vaccinia Venus inconclusive.
c1ccc2c(c1)[IH]c1ccccc1-2 was read as Vaccinia mCherry inconclusive and Vaccinia Venus 11µM*.
Screening O=C(CCS(=O)(=O)c1ccccc1)Nc1nc(-c2ccc(F)cc2)cs1 returned AmpC inh detg 2%, Vaccinia mCherry 13µM*, Vaccinia Venus inconclusive and AmpC inh no detg -54%.
`CC(=O)Nc1ccc(NC(=O)C/C(C)=N/NC(N)=S)cc1` gave AmpC inh detg -10% and AmpC inh no detg -25%.
COc1cc(/C=N/NC(=O)c2cccc([N+](=O)[O-])c2)cc(OC)c1O was read as AmpC inh detg -4%, Vaccinia mCherry -9%, Vaccinia Venus -2% and AmpC inh no detg -25%.
`COc1cccc(N2CC(O)=C(c3nc4ccccc4c(=O)[nH]3)C2=N)c1` gave AmpC inh detg 2%, Vaccinia mCherry inconclusive, Vaccinia Venus 2.8µM* and AmpC inh no detg -19%.
O=C(CSc1n[nH]c(-c2ccccn2)n1)Nc1ccccc1F was read as AmpC inh detg 1%, Vaccinia mCherry 28µM*, Vaccinia Venus inconclusive and AmpC inh no detg -20%.
Screening COc1cc(/C=C/c2ccnc3ccccc23)ccc1N(C)C returned Vaccinia mCherry -23% and Vaccinia Venus 13%.
COc1ccc(CN2CCCC(n3cc(C(=O)NC4CCCC4)nn3)C2)c2ccccc12 (stereo unspecified) was read as Vaccinia mCherry inactive and Vaccinia Venus -19%.
For Cc1ccc(CNc2nc(C)c(-c3ccn(CCN4CCOCC4)n3)s2)o1 the results were Vaccinia mCherry -4% and Vaccinia Venus 4%.
`Cc1cnc(-n2ncc(C(=O)N(C)CC3COCCO3)c2C2CC2)nc1-c1cccs1` (stereo unspecified) gave Vaccinia mCherry -9% and Vaccinia Venus 1%.
CC(C(=O)Nc1ccccc1)c1ccc(-c2ccccc2)c(F)c1 (stereo unspecified) was read as AmpC inh detg inconclusive, Vaccinia Venus inconclusive and AmpC inh no detg 11µM*.
Cc1nn(Cc2ccc(Cl)c(Cl)c2)c(C)c1NC(=O)c1cc(CC(C)C)on1 was read as AmpC inh detg inconclusive, Vaccinia mCherry 11µM*, Vaccinia Venus inconclusive and AmpC inh no detg 79%.
`COc1ccc2sc(-c3ccc(SC)cc3)c(-c3ccc(O)cc3)c2c1` gave Vaccinia mCherry inconclusive, Vaccinia Venus 11µM* and AmpC inh no detg -31%.
Screening CCOC(=O)CSc1ccc2nnc(-c3ccncc3)n2n1 returned AmpC inh detg -11%, Vaccinia mCherry 27%, Vaccinia Venus -9% and AmpC inh no detg -7%.

Screening data: PubChem, National Center for Advancing Translational Sciences (NCATS)
